B1: ENSMUSG00000061578.324|Ksr2|150:154 (ssRNA)
RNA: GGGAGUUCUACAGUCCGACGAUCGCUUCGAUAUCCGCAUGCUAGUAGCUCAAUGACCCAGUGGGUCACAGUUCUAGGCGCUCCAAGGAAGCCAGGGGAGGGGGACUCCUCAGGAAGGAGUGACCAGUCACCUGCCUCCCAGGGUUCUGCCUUGCCCUUAAGCUAGGGUCCUUCAAGCAUCCACAGACUUAGACACACGUGGUAACAUGCUUGUAAUCCUGGCACUCUGGAGGCUGAGGCAGGAGGAUAACAAGUCUAGACUAUAUAUGAUUUCUGAGGGUCUGUUAGUGAAUAAGUACCUGGACUCUUGCGGUCGCACUAGUGUGGAAUUCUCGGGUGUCAAGG
B2: ENSMUSG00000032194.274|Kank2|91:95;178:182 (ssRNA)
RNA: GGGAGUUCUACAGUCCGACGAUCGCUUCGAUAUCCGCAUGCUAGGAUGCAUAAAUGAAUAGAUGGAUGGAUGAAUGAACAGAUAGAUGAAUGGAUGGAUGGACAGGUGGGUGGAUGGAUGGGUGGACGGAUGACACACGGGUGGGUGGAUGGAUAAAUGAGCAAUGGAUGAGAAACUGGGUUGGCUGGUGGGUAGAUGUCAUGAUGGAGUCUUUGCACGUCAUACAAACAGAAAACCAAACUUCAGGACAGACAGCUGCUGGUGUCUCUGGAUGCUCACAGCCUAGGGCACAUUUGAAAGGUCCUCUUGCGGUCGCACUAGUGUGGAAUUCUCGGGUGUCAAGG
B3: ENSMUSG00000032194.276|Kank2 (ssRNA)
RNA: GGGAGUUCUACAGUCCGACGAUCGCUUCGAUAUCCGCAUGCUAGAAUAGAUGGAUGGAUGAAUGAACAGAUAGAUGAAUGGAUGGAUGGACAGGUGGGUGGAUGGAUGGGUGGACGGAUGAGUGUGGGGUGGGUGGAUGGAUAAAUGAGCAAUGGAUGAGAAACUGGGUUGGCUGGUGGGUAGAUGUCAUGAUGGAGUCUUUGCACGUGUAUGAAACAGAAAACCAAACUUCAGGACAGACAGCUGCUGGUGUCUCUGGAUGCUCACAGCCUAGGGCACAUUUGAAAGGUCGUGCUCUGAGCUCUCUUGCGGUCGCACUAGUGUGGAAUUCUCGGGUGUCAAGG
B4: ENSMUSG00000032194.272|Kank2|103:107;190:194 (ssRNA)
RNA: GGGAGUUCUACAGUCCGACGAUCGCUUCGAUAUCCGCAUGCUAGGGUGGGUGGAUGGAUGCAUAAAUGAAUAGAUGGAUGGAUGAAUGAACAGAUAGAUGAAUGGAUGGAUGGACAGGUGGGUGGAUGGAUGGGUGGACGGAUGACACACGGGUGGGUGGAUGGAUAAAUGAGCAAUGGAUGAGAAACUGGGUUGGCUGGUGGGUAGAUGUCAUGAUGGAGUCUUUGCACGUCAUACAAACAGAAAACCAAACUUCAGGACAGACAGCUGCUGGUGUCUCUGGAUGCUCACAGCCUAGGGCACCUCUUGCGGUCGCACUAGUGUGGAAUUCUCGGGUGUCAAGG
B5: ENSMUSG00000032194.277|Kank2 (ssRNA)
RNA: GGGAGUUCUACAGUCCGACGAUCGCUUCGAUAUCCGCAUGCUAAUGGAUGGAUGAAUGAACAGAUAGAUGAAUGGAUGGAUGGACAGGUGGGUGGAUGGAUGGGUGGACGGAUGAGUGUGGGGUGGGUGGAUGGAUAAAUGAGCAAUGGAUGAGAAACUGGGUUGGCUGGUGGGUAGAUGUCAUGAUGGAGUCUUUGCACGUGUAUGAAACAGAAAACCAAACUUCAGGACAGACAGCUGCUGGUGUCUCUGGAUGCUCACAGCCUAGGGCACAUUUGAAAGGUCGUGCUCUGAGCUGAGCCCCUCUUGCGGUCGCACUAGUGUGGAAUUCUCGGGUGUCAAGG
B6: ENSMUSG00000032194.279|Kank2 (ssRNA)
RNA: GGGAGUUCUACAGUCCGACGAUCGCUUCGAUAUCCGCAUGCUAAUGAACAGAUAGAUGAAUGGAUGGAUGGACAGGUGGGUGGAUGGAUGGGUGGACGGAUGAGUGUGGGGUGGGUGGAUGGAUAAAUGAGCAAUGGAUGAGAAACUGGGUUGGCUGGUGGGUAGAUGUCAUGAUGGAGUCUUUGCACGUGUAUGAAACAGAAAACCAAACUUCAGGACAGACAGCUGCUGGUGUCUCUGGAUGCUCACAGCCUAGGGCACAUUUGAAAGGUCGUGCUCUGAGCUGAGCCCUGAGUUCCAGCCCUCUUGCGGUCGCACUAGUGUGGAAUUCUCGGGUGUCAAGG
B7: ENSMUSG00000032194.273|Kank2|97:101;184:188 (ssRNA)
RNA: GGGAGUUCUACAGUCCGACGAUCGCUUCGAUAUCCGCAUGCUAGUGGAUGGAUGCAUAAAUGAAUAGAUGGAUGGAUGAAUGAACAGAUAGAUGAAUGGAUGGAUGGACAGGUGGGUGGAUGGAUGGGUGGACGGAUGACACACGGGUGGGUGGAUGGAUAAAUGAGCAAUGGAUGAGAAACUGGGUUGGCUGGUGGGUAGAUGUCAUGAUGGAGUCUUUGCACGUCAUACAAACAGAAAACCAAACUUCAGGACAGACAGCUGCUGGUGUCUCUGGAUGCUCACAGCCUAGGGCACAUUUGACUCUUGCGGUCGCACUAGUGUGGAAUUCUCGGGUGUCAAGG
B8: ENSMUSG00000032194.275|Kank2 (ssRNA)
RNA: GGGAGUUCUACAGUCCGACGAUCGCUUCGAUAUCCGCAUGCUAAUAAAUGAAUAGAUGGAUGGAUGAAUGAACAGAUAGAUGAAUGGAUGGAUGGACAGGUGGGUGGAUGGAUGGGUGGACGGAUGAGUGUGGGGUGGGUGGAUGGAUAAAUGAGCAAUGGAUGAGAAACUGGGUUGGCUGGUGGGUAGAUGUCAUGAUGGAGUCUUUGCACGUGUAUGAAACAGAAAACCAAACUUCAGGACAGACAGCUGCUGGUGUCUCUGGAUGCUCACAGCCUAGGGCACAUUUGAAAGGUCGUGCUCCUCUUGCGGUCGCACUAGUGUGGAAUUCUCGGGUGUCAAGG
B9: ENSMUSG00000032194.278|Kank2 (ssRNA)
RNA: GGGAGUUCUACAGUCCGACGAUCGCUUCGAUAUCCGCAUGCUAGGAUGAAUGAACAGAUAGAUGAAUGGAUGGAUGGACAGGUGGGUGGAUGGAUGGGUGGACGGAUGAGUGUGGGGUGGGUGGAUGGAUAAAUGAGCAAUGGAUGAGAAACUGGGUUGGCUGGUGGGUAGAUGUCAUGAUGGAGUCUUUGCACGUGUAUGAAACAGAAAACCAAACUUCAGGACAGACAGCUGCUGGUGUCUCUGGAUGCUCACAGCCUAGGGCACAUUUGAAAGGUCGUGCUCUGAGCUGAGCCCUGAGUUCUCUUGCGGUCGCACUAGUGUGGAAUUCUCGGGUGUCAAGG
B10: ENSMUSG00000032194.274|Kank2 (ssRNA)
RNA: B2 RNA with C134G, A135U, C136G, A137U, C138G, C221G, A222U, U223A, A224U, C225G

Numbering of substitutions follows the chain as printed. Whole data set: some 9,900 sequences, median “r (bound/input frequency ratio)” near 0.7, cut for the highest 2% near 6.5. What follows is part of a selection rich in the highest values, with near analogues and random picks from the rest.

Chain of TDP-43 (Q13148 whole entry): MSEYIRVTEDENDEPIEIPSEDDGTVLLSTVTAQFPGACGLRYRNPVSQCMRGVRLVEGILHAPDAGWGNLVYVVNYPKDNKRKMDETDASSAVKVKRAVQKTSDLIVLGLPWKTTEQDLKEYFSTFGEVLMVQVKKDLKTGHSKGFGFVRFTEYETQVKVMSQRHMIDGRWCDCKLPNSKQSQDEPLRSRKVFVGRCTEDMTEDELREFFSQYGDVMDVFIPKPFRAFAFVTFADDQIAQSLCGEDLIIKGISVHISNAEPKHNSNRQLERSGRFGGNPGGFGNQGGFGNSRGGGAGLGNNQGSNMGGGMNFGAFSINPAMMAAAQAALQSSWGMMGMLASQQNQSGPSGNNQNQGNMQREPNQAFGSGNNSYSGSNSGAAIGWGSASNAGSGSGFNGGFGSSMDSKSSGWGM

This assay addresses TDP-43 (Homo sapiens, UniProt Q13148 1-414). The experiment in a line: RNA Bind-n-Seq with designed 260-mer pool; 25 mM Tris-HCl, 150 mM KCl, 3 mM MgCl2, BSA (printed 500 mg/mL), 20 units/mL SUPERase IN; pH not stated; 500 nM RNA pool, 1 h, 4 C; TDP-43 5, 50, 500 nM; high values mean tight binding. As to conditions: protein: recombinant; tags: SBP (GST cleaved off with PreScission; pGEX-GST-SBP). In short, it runs like this: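 For each oligo, R gives binding as its mapped-read-normalized abundance after pulldown divided by its abundance in input. Bead-captured SBP-tagged TDP-43 (5, 50 or 500 nM) was incubated with 500 nM of an in vitro-transcribed 260-nt 3′ UTR oligo pool for 1 h at 4 °C in 25 mM Tris-HCl, 150 mM KCl, 3 mM MgCl2, BSA and SUPERase IN on streptavidin beads. Washed, biotin-eluted RNA was reverse transcribed, PCR-amplified and sequenced.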
Regarding B1, the binding signal was 0.658 R (bound/input frequency ratio).
Consider B2, for which the binding signal was 5.59 R (bound/input frequency ratio).
To B3 belongs 6.02 R (bound/input frequency ratio); to B4, 5.68 R (bound/input frequency ratio); to B5, 7.21 R (bound/input frequency ratio).
For the molecule B6, the binding signal is 5.39 R (bound/input frequency ratio).
Consider B7, for which the binding signal is 6.83 R (bound/input frequency ratio).
To B8 belongs 7.07 R (bound/input frequency ratio).
For B9, the binding signal was 5.8 R (bound/input frequency ratio).
In the case of B10, the binding signal is 6.07 R (bound/input frequency ratio).

Values taken from paper PMC12864922, “TDP-43 directly inhibits mRNA accumulation in neurites through modulation of mRNA stability”.
